The text below walks through data of PubChem BioAssay.

A short description of assay [1]: small molecules captured by biotinylated probe aFSTL3 – biochemical, small-molecule microarray, fluorescence 635/667, stem cell growth factor project, primary screen (AID 1064).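 Also: measures binding of the biotinylated anti-FSTL3 antibody to printed compounds.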 As to conditions: higher = more signal.
A short description of assay [2]: binders from COS7 lysate, DM2A8 probe, primary screen, torsin A project, cell lysate, small-molecule microarray, fluorescence 635/667 (AID 1065). Conditions: higher = more signal, COS7 lysate expressing mutant human TOR1A.
A short description of assay [3]: small molecules captured by biotinylated probe aFGF2 – biochemical, small-molecule microarray, fluorescence 635/667, stem cell growth factor project, primary screen (AID 1067).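 Also: measures binding of biotinylated aFGF2 protein to printed compounds on slides; z-score merges feature fluorescence and signal-to-noise across triplicate slides.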 Conditions: higher = more signal.
Assay [4] is described as follows: small molecules captured by biotinylated probe aFGF10 – biochemical, small-molecule microarray, fluorescence 635/667, stem cell growth factor project, primary screen (AID 1071).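 Also: score merges 667 nm spot intensity and signal to noise from triplicate slides.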 Conditions: higher = more signal.
The target in assay [5] is Neurogenic locus notch homolog protein 2 (Homo sapiens) (UniProt Q04721). The assay can be described thus: small molecules binding Notch2 protein – biochemical, small-molecule microarray, 635 nm fluorescence, stem cell growth factors, primary screen (AID 1073). Conditions: higher = more signal.
In assay [6] the target is Pro-neuregulin-1, membrane-bound isoform (Homo sapiens) (UniProt Q02297). As to the kind of experiment: small molecules binding neuregulin-1 protein – biochemical, small-molecule microarray, fluorescence 635/667, psychiatric disease protein project, primary screen (AID 1075).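 Also: score combines 667 nm spot fluorescence with signal to noise.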 As to conditions: NRG1 binding, 635 nm fluorescence, higher = more signal.
Assay [7] deals with Neuregulin-1 EGF-like domain. The assay can be described thus: small molecules binding NRG1 EGF domain – biochemical, small-molecule microarray, 635 nm fluorescence, primary screen (AID 1081).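 Also: binding of the protein to compounds printed on small-molecule microarray slides.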 As to conditions: higher = more signal.
Assay [8] is described as follows: FRG1 expression reporter modulators in myotubes – cell-based, C2C12 myotubes, firefly/Renilla luciferase, luminescence, FRG1 inhibition for FSHD, primary screen (AID 1084). Conditions: FRG1 promoter luciferase, higher = more signal, called active from +8 up or from −8 down.
The nature of assay [9]: small molecules captured by biotinylated probe aFST – biochemical, small-molecule microarray, fluorescence 635/667, stem cell growth factor project, primary screen (AID 1086).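 Also: score merges 667 nm fluorescence with signal-to-noise of each printed compound spot.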 Conditions: higher = more signal.
Assay [10] is described as follows: binders of probe aHhip on microarray, primary screen, stem cell growth factor project, biochemical, small-molecule microarray, fluorescence 635/667 (AID 1087).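 Also: score merges spot fluorescence at 667nm with spot signal to noise ratio.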 Conditions: higher = more signal.
The test system of assay [11] is PRMT1 (protein arginine N-methyltransferase 1). As to the kind of experiment: small molecules binding arginine methyltransferase PRMT1 – biochemical, small-molecule microarray, 635 nm fluorescence, primary screen (AID 1088).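 Also: binding of Prmt1 protein to compounds spotted on small-molecule microarray slides.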 Conditions: higher = more signal.
Assay [12] in a line: growth effects on S. cerevisiae YJM789 – YJM789 clinical isolate, OD600, 24 h, basal, primary screen (AID 1089).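 Also: growth of clinical yeast isolate S. cerevisiae YJM 789 seeded 1000 cells per well; test concentration not given here.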 As to conditions: higher = more signal, called active from +8 up or from −8 down.
Assay [13] can be described thus: S. pombe growth modifiers, basal conditions – strain 972, OD600, 24 h, no modulator, primary screen (AID 1090).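 Also: basal condition with compound alone and no growth modifier present; test concentration not given here.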 As to conditions: S. pombe 972 growth, higher = more signal, called active from +8 up or from −8 down.
A short description of assay [14]: budding yeast growth modifiers under rapamycin – strain BY4716, OD600, 96 h, primary screen (AID 1091). Also: test concentration not given here. Conditions: S. cerevisiae BY4716 + rapamycin, higher = more signal, called active from +8 up or from −8 down.
Assay [15] has as its target Torsin-1A-interacting protein 2 (Homo sapiens) (UniProt Q8NFQ8). As to the kind of experiment: small molecules binding lysate-expressed LULL1 – cell lysate, human LULL1 lysate, 635/667 nm fluorescence, primary screen (AID 1092).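 Also: probe is lysate of COS7 cells overexpressing human LULL1; score merges per-feature 667 nm fluorescence with signal-to-noise.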 As to conditions: small-molecule microarray, hLULL1 lysate binding, 635 nm fluorescence; higher = more signal.
Assay [16] can be described thus: optical density change of DRC41 E. coli – strain DRC41, OD650, 24 h, E. coli filamentation project, primary screen (AID 1093).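 Also: MC1000 strain lacking acrAB efflux and sulA so SOS filamentation is blocked; test concentration not given here.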 As to conditions: E. coli DRC41 growth, higher = more signal, called active from +8 up or from −8 down.
Assay [17] can be described thus: probe aLefty2 binding to arrayed compounds – biochemical, biotinylated probe, 635/667 nm fluorescence, primary screen (AID 1094).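 Also: score merges spot fluorescence near 667 nm with spot signal-to-noise ratio.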 Conditions: small-molecule microarray, higher = more signal.
Assay [18] relates to Noggin (protein binding on small-molecule microarray). The assay can be described thus: small molecules binding Noggin protein – biochemical, 635/667 nm fluorescence, primary screen (AID 1095).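 Also: score merges 667 nm feature fluorescence with signal to noise over triplicate slides.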 Conditions: 635 nm fluorescence, higher = more signal.
Assay [19] concerns the target Neurogenic locus notch homolog protein 3 (Homo sapiens) (UniProt Q9UM47). As to the kind of experiment: small molecules binding NOTCH3 protein – biochemical, 635/667 nm fluorescence, primary screen (AID 1096). Conditions: small-molecule microarray, 635 nm fluorescence, higher = more signal.
The nature of assay [20]: probe aEGFR binding to arrayed compounds – biochemical, biotinylated probe, 635/667 nm fluorescence, primary screen (AID 1097).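 Also: probe is a biotinylated anti-EGFR antibody binding compounds printed on slides; score combines fluorescence near 667 nm and signal to noise of each spot.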 As to conditions: small-molecule microarray, higher = more signal.

Active and inactive are the calls of the source.

Sequence of Neurogenic locus notch homolog protein 3 (Homo sapiens) (Q9UM47 whole entry, looked up): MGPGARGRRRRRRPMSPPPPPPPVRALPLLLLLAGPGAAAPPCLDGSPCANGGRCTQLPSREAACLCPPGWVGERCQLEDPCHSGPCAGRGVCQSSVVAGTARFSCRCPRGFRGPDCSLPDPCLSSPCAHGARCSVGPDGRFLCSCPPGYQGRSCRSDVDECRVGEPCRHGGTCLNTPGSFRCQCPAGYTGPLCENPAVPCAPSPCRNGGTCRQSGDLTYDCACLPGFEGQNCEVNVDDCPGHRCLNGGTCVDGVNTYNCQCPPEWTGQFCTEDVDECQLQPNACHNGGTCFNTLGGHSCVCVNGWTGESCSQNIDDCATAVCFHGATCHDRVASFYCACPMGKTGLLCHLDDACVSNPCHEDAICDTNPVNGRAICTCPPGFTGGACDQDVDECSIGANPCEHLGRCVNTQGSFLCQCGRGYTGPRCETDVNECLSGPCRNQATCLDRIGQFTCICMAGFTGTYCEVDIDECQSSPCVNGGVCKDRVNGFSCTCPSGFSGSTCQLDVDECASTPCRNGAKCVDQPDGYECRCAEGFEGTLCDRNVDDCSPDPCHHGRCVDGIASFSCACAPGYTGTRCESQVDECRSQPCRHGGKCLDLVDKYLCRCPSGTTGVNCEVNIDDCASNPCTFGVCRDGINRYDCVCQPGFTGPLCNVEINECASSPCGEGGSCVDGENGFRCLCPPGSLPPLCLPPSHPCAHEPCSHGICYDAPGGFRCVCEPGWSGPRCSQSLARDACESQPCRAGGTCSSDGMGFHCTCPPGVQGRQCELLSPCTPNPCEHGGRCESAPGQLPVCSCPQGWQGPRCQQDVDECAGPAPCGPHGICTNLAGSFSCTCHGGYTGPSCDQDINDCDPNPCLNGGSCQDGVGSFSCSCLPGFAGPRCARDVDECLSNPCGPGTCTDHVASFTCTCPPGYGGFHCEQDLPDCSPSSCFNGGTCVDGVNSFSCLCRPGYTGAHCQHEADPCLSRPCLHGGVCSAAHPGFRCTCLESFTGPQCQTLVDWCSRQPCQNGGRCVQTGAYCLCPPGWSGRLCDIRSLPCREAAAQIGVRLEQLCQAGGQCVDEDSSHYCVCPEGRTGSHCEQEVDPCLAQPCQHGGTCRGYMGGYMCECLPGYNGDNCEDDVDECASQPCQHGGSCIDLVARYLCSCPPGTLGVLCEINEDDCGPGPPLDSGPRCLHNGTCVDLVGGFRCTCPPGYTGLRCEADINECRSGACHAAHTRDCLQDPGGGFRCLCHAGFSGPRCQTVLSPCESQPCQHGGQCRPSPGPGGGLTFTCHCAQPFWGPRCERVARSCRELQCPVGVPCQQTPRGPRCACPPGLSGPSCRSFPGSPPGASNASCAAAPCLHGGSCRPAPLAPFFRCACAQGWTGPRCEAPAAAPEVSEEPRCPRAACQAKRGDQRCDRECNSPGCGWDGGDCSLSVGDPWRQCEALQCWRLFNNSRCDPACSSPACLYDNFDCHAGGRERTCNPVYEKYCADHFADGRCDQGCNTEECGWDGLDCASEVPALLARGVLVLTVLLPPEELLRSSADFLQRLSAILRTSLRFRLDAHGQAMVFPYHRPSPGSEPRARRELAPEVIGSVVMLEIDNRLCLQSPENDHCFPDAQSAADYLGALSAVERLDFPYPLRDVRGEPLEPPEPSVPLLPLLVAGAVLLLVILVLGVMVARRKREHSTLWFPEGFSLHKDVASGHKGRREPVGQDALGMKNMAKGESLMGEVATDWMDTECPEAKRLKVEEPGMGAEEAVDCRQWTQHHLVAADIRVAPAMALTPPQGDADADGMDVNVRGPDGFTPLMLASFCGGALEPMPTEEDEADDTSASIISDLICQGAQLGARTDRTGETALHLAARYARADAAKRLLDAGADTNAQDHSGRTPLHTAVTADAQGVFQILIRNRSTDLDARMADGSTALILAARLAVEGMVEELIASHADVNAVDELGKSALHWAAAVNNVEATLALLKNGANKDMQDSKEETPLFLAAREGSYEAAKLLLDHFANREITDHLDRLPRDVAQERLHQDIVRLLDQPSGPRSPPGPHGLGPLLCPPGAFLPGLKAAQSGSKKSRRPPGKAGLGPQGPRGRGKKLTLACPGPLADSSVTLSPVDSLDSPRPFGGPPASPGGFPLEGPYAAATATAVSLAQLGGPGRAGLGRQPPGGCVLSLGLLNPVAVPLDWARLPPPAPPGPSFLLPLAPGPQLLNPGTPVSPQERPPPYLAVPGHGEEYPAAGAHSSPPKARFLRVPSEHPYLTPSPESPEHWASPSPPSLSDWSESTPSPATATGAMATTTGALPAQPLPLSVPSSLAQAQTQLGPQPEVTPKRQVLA
Sequence of Torsin-1A-interacting protein 2 (Homo sapiens) (Q8NFQ8 whole entry, looked up): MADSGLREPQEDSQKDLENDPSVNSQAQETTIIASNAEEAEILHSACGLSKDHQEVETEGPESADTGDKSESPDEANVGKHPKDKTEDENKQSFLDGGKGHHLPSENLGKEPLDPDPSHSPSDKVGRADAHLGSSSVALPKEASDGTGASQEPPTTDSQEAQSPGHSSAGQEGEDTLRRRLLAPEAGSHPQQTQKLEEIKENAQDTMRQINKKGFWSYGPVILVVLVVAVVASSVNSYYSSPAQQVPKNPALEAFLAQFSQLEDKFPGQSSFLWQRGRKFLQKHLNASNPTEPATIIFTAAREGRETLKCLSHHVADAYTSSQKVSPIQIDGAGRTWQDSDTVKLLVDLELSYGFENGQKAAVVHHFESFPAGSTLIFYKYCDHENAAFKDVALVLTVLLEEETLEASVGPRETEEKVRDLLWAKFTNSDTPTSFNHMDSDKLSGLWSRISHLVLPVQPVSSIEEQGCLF
Sequence of Pro-neuregulin-1, membrane-bound isoform (Homo sapiens) (Q02297 whole entry, looked up, the tested form may be a part, canonical isoform): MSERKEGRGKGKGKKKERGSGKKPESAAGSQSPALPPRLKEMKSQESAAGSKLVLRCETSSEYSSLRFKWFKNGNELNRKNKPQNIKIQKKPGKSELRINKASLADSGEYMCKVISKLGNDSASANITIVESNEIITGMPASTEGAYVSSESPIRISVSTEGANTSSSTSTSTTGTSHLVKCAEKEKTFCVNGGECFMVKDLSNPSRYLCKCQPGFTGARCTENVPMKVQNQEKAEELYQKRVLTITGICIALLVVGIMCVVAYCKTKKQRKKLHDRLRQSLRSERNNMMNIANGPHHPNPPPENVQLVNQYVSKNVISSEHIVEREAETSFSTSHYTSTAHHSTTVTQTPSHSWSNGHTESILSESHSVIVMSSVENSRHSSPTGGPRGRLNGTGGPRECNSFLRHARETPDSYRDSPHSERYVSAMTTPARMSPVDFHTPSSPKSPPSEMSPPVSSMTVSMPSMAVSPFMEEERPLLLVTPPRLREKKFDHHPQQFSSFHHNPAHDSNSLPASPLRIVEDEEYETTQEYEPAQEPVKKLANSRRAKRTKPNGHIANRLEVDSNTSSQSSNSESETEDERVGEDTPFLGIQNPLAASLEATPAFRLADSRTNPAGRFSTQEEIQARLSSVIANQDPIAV

As to `C=C[C@@H](COC(C)=O)N(Cc1ccccc1[N+](=O)[O-])S(=O)(=O)c1ccc(Br)cc1`, the composite z-score in assay [1] came to 0.0537; in [2], 0.98; in assay [3], 0.033; in assay [4], 0.372; in assay [5], 1.01; in assay [6], 0.939. The composite z-score was 0.974 in assay [7]; 0.399 in assay [9]; 0.0524 in assay [10]; 0.61 in assay [11]; 1.43 in assay [15]; -0.297 in assay [17]. Also, the composite z-score in assay [18] was 1.1; in [19], 0.945; in assay [20], 0.212. Besides, the z-score is -3.14 (inactive) in assay [8]; -3.84 (inactive) in assay [12]; -2.76 (inactive) in assay [13]; -0.748 (inactive) in assay [14]; 1.91 (inactive) in assay [16].

For the compound `COc1ccc(CCNC(=O)[C@@]2(Sc3ccc(C)cc3)CC(=O)N(Cc3ccccc3Cl)[C@@H]2c2ccc(CO)cc2I)cc1`, the composite z-score in assay [1] is 0.91; in [2], -0.548; in assay [3], -0.105; in assay [4] it was 0.0404; in assay [5], -1.02; in assay [6], 1.2. In addition, the composite z-score in assay [7] was 0.883; in assay [9] it was -0.299; in assay [10], 0.0695; in assay [11] it was 1.26; in [15], 1.8; in assay [17], 0.0349. For the same compound, the composite z-score in assay [18] was -0.284; in assay [19], -0.788; in [20], -0.185. Moreover, the z-score in assay [8] was -2.03 (inactive); in assay [12] it was -1.62 (inactive); in assay [13], -3.24 (inactive); in [14] it was 1.72 (inactive); in assay [16], 0.68 (inactive).

Take `C=C(C(=O)CC[C@H](OC(C)=O)c1ccc(OCCO)cc1)C(C)C`: the composite z-score in assay [1] was -0.398; in assay [2], 0.194; in assay [3], -0.134; in [4] it was 0.991; in assay [5] it was 1.49; in [6], 0.0987. In addition, the composite z-score was -0.108 in assay [7]; 0.0745 in assay [9]; 0.174 in [10]; 1.19 in [11]; 0.739 in assay [15]; -0.212 in assay [17]. Further, the composite z-score was 1.22 in assay [18], 0.801 in [19] and -0.156 in assay [20]. Further, the z-score was -2.5 (inactive) in assay [8]; -24.6 (active) in assay [12]; -20.5 (active) in assay [13]; -4.29 (inactive) in [14]; 2.11 (inactive) in [16].

Regarding `CC(C)N1C(=O)c2ccccc2[C@@H](C(=O)NCCCN(C)C)[C@@H]1c1ccc(CO)cc1`, the composite z-score is 0.878 in assay [1]; -0.194 in assay [2]; -0.0502 in assay [3]; -0.086 in assay [4]; 0.102 in assay [5]; 1.78 in assay [6]. Also, the composite z-score was 1.11 in [7]; 0.908 in assay [9]; 0.0066 in [10]; -0.468 in assay [11]; 1.3 in assay [15]; 0.196 in [17]. Further, the composite z-score is -0.879 in assay [18], -0.807 in [19] and -0.0435 in assay [20]. For the same compound, the z-score was 0.0159 (inactive) in assay [8]; -0.545 (inactive) in assay [12]; -0.672 (inactive) in assay [13]; -0.181 (inactive) in assay [14]; -1.04 (inactive) in [16].

With `O=C1C2C=CC(C(O)c3ccc(-c4ccccc4)s3)N(n3cnnc3)C2C(=O)N1Cc1ccccc1` (stereo not given), the composite z-score in assay [1] is 0.0626; in assay [2], -0.0982; in [3], -0.083; in assay [4], -0.0152; in assay [5] it was 0.207; in [6], 0.802. Besides, the composite z-score in [7] was 1.04; in assay [9], 0.415; in assay [10] it was -0.0645; in [11], 0.147; in assay [15] it was 1.77; in [17] it was -0.0823. Also, the composite z-score in assay [18] was -0.0489; in [19], 0.225; in assay [20] it was -0.0716. Moreover, the z-score in [8] was 0.545 (inactive); in [12], -0.466 (inactive); in assay [13] it was -11.7 (active); in [14], -0.0238 (inactive); in [16], -0.485 (inactive).
